The target of assay [1] is Bile acid receptor (Homo sapiens) (UniProt Q96RI1). The experiment in a line: ATG_IR1_CIS: Attagene CIS-FACTORIAL HepG2 Assay for human Nuclear Receptor Subfamily 1 Group H Member 4 (NR1H4), IR1 submotif (AID 2282946). The conditions noted are these: IR1 reporter transcription, actives raise or lower the signal. The gist of the method: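 HepG2 cells transiently transfected with multiplexed cis-element reporter units read endogenous transcription factor activity. After 24 h compound exposure, reporter mRNA was quantified by RT-PCR, fluorescent labelling, HpaI digestion and capillary electrophoresis; bidirectional fitting versus DMSO baseline.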

A short description of assay [2]: ATG_GRE_CIS: Attagene CIS-FACTORIAL HepG2 Assay for human Glucocorticoid Response Elements (GRE) (AID 2282947). The note with it: HepG2 GRE cis-reporter, Attagene multiplex mRNA; actives raise or lower the signal. The gist of the method: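 Reporter transcripts read by RT-PCR with capillary electrophoresis fluorescence after a 24 h chemical exposure of HepG2 cells transiently transfected with multiple cis-element reporter units. Gain or loss fitted against DMSO.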

Assay [3] in a line: ATG_ISRE_CIS: Attagene CIS-FACTORIAL HepG2 Assay for human Interferon Regulatory Factor 1 (IRF1) binding to an Interferon-Stimulated Response Element (ISRE) (AID 2282948). The conditions noted are these: HepG2 ISRE cis-reporter (Attagene), mRNA transcription readout; actives raise or lower the signal. The procedure, abridged:
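Endogenous transcription factor activity read as reporter transcript abundance via RT-PCR and capillary electrophoresis. HepG2 cells transiently transfected, 24 h chemical exposure. Gain or loss fitted against DMSO baseline.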

A short description of assay [4]: ATG_M_32_CIS: Attagene CIS-FACTORIAL HepG2 Assay for M32 Transcription Factor (Internal Marker) (AID 2282949).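 Also: background control marker of the multiplexed CIS panel rather than a real target.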 The note with it: HepG2 Attagene cis-factorial M32 reporter, mRNA; actives raise or lower the signal. The gist of the method: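 HepG2 transfectants (cis-regulated reporter transcription units) dosed 24 h. Reporter mRNA by RT-PCR plus CE, analysed as gain or loss relative to DMSO.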

Assay [5] concerns the target Hypoxia-inducible factor 1-alpha (Homo sapiens) (UniProt Q16665). Kind of assay: ATG_HIF1a_CIS: Attagene CIS-FACTORIAL HepG2 Assay for human Hypoxia Inducible Factor 1 (HIF1A) (AID 2282951). The note with it: HepG2 Attagene cis-factorial HIF1a reporter transcription; actives raise or lower the signal. The procedure, abridged:
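Dosed 24 h, transfected HepG2 cells yielded total RNA whose reporter transcripts were RT-PCR-amplified and sized by capillary electrophoresis using fluorescent labelling; DMSO defined baseline, with gain and loss of signal both fitted.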

For assay [6], the target named is Hepatocyte nuclear factor 6 (Homo sapiens) (UniProt Q9UBC0). Kind of assay: ATG_HNF6_CIS: Attagene CIS-FACTORIAL HepG2 Assay for human Hepatocyte Nuclear Factor 6 (HNF6) (AID 2282952). The note with it: HepG2 Attagene cis-factorial HNF6 reporter transcription; actives raise or lower the signal. The gist of the method:
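First, HepG2 cells were transfected with the multiplexed cis reporter library and dosed with chemical for 24 h. Next, RNA was reverse-transcribed, PCR-amplified and fluorescently labelled. Finally, HpaI-digested fragments were read by capillary electrophoresis.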

Assay [7] addresses Heat shock factor protein 1 (Homo sapiens) (UniProt Q00613). Kind of assay: ATG_HSE_CIS: Attagene CIS-FACTORIAL HepG2 Assay for human Heat Shock Transcription Factor 1 (HSE) (AID 2282953). The conditions noted are these: HepG2 HSE cis-reporter, Attagene RNA transcription; actives raise or lower the signal. The procedure, abridged: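 Reporter mRNA induction in HepG2 is measured 24 h after dosing, using transiently transfected multiplexed cis-regulated reporter units. Signal comes from capillary electrophoresis of labelled RT-PCR products, with DMSO as negative control.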

The nature of assay [8]: ATG_MRE_CIS: Attagene CIS-FACTORIAL HepG2 Assay for human Metal Responsive Element (MRE) (AID 2282954). The conditions noted are these: HepG2 MRE cis-reporter transcription, Attagene multiplex; actives raise or lower the signal. The procedure, abridged:
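Endogenous MRE-dependent transcription read as reporter mRNA in transiently transfected human HepG2 cells at 24 h. RNA reverse-transcribed, PCR-amplified, labelled and resolved by capillary electrophoresis; gain or loss relative to DMSO.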

Assay [9] can be described thus: ATG_PBREM_CIS: Attagene CIS-FACTORIAL HepG2 Assay for human Phenobarbital-responsive Enhancer Module (PBREM) (AID 2282955). The conditions noted are these: HepG2 PBREM cis-reporter, Attagene multiplexed transcription; actives raise or lower the signal. The gist of the method:
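Transfected liver-derived HepG2 cells exposed 24 h; PBREM reporter transcript quantified via RT-PCR and capillary electrophoresis, with activity in either direction referenced to DMSO.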

Assay [10] concerns the target Paired box protein Pax-6 (Homo sapiens) (UniProt P26367). Kind of assay: ATG_Pax6_CIS: Attagene CIS-FACTORIAL HepG2 Assay for human Paired Box 6 (PAX6) (AID 2282956). The conditions noted are these: HepG2 CIS-FACTORIAL PAX6 reporter transcription, RNA readout; actives raise or lower the signal. The procedure, abridged:
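Read-out is reporter transcript level, measured by RT-PCR with fluorescent primer extension and capillary electrophoresis after 24 h dosing of transfected HepG2 cells. Activity in either direction fitted relative to DMSO control.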

A short description of assay [11]: ATG_PXRE_CIS: Attagene CIS-FACTORIAL HepG2 Assay for human Pregnane X Receptor Element (PXRE) (AID 2282957). The note with it: HepG2 Attagene CIS-FACTORIAL PXRE reporter, mRNA; actives raise or lower the signal. The procedure, abridged: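 After a 24 h chemical incubation, total RNA from transfected HepG2 cells was reverse-transcribed and reporter cDNA amplified, FAM-labeled, HpaI-digested and sized by capillary electrophoresis. DMSO served as baseline for bidirectional curve fitting.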

The nature of assay [12]: ATG_RORE_CIS: Attagene CIS-FACTORIAL HepG2 Assay for human RAR-related Orphan Receptor Element (RORE) (AID 2282959). The note with it: HepG2 Attagene cis-factorial RORE reporter, mRNA; actives raise or lower the signal. The procedure, abridged: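 Transiently transfected HepG2 reporter cells were treated 24 h. Reporter transcripts were detected by RT-PCR and capillary electrophoresis, with bidirectional fitting against DMSO.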

The nature of assay [13]: ATG_Sox_CIS: Attagene CIS-FACTORIAL HepG2 Assay for human SRY-box transcription factor (SOX) (AID 2282960). The note with it: HepG2 Attagene cis-factorial SOX reporter, mRNA; actives raise or lower the signal. The gist of the method:
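Gain- or loss-of-signal endpoint, fitted bidirectionally with DMSO as negative control. Based on reporter mRNA from transfected HepG2 cells harvested 24 h post-treatment and quantified via RT-PCR and capillary electrophoresis.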

Assay [14] concerns the target Transcription factor Sp1 (Homo sapiens) (UniProt P08047). Kind of assay: ATG_Sp1_CIS: Attagene CIS-FACTORIAL HepG2 Assay for human Specificity Protein 1 (Sp1) (AID 2282961). The note with it: HepG2 Sp1 cis-reporter transcription, actives raise or lower the signal. The procedure, abridged: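 Endpoint reflects endogenous Sp1 transcriptional activity, not an exogenous fusion protein: HepG2 cells with transfected cis-regulated reporters, 24 h dosing, RT-PCR/capillary electrophoresis mRNA read-out, DMSO-normalised bidirectional fit.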

The nature of assay [15]: ATG_SREBP_CIS: Attagene CIS-FACTORIAL HepG2 Assay for human Sterol Regulatory Element Binding (SREBP) (AID 2282962). The conditions noted are these: HepG2 Attagene cis-factorial SREBP reporter, mRNA; actives raise or lower the signal. The procedure, abridged:
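Endogenous SREBP activity read as cis-element-driven reporter transcript in transiently transfected HepG2, 24 h post-dosing; quantified via RT-PCR plus capillary electrophoresis of fluorescent fragments. Gain or loss of signal fitted relative to DMSO baseline.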

In assay [16] the target is Signal transducer and activator of transcription 3 (Homo sapiens) (UniProt P40763). The experiment in a line: ATG_STAT3_CIS: Attagene CIS-FACTORIAL HepG2 Assay for human Signal Transducer and Activator of Transcription 3 (STAT3) (AID 2282963). The conditions noted are these: HepG2, Attagene cis-factorial STAT3 reporter transcription; actives raise or lower the signal. The gist of the method:
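Readout is reporter transcript quantified by RT-PCR and capillary electrophoresis, with 6-FAM primer extension and HpaI digestion. Total RNA is taken 24 h after dosing transiently transfected HepG2 carrying cis-regulated reporter units. Bidirectional fit against DMSO.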

The nature of assay [17]: ATG_TA_CIS: Attagene CIS-FACTORIAL HepG2 Assay for human TA Basal Promoter (AID 2282964). The note with it: HepG2 Attagene CIS-factorial TA basal promoter reporter; actives raise or lower the signal. The gist of the method:
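Cis-factorial format in HepG2: reporters report endogenous factors, not chimeric Gal4 fusions. After 24 h treatment, reporter transcripts were measured by RT-PCR-capillary electrophoresis fluorescence, analysed bidirectionally versus DMSO.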

Assay [18] can be described thus: ATG_TCF_b_cat_CIS: Attagene CIS-FACTORIAL HepG2 Assay for human T-Cell-Factor with beta-catenin (TCF/b-cat) (AID 2282965). The note with it: HepG2 TCF/beta-catenin cis-reporter transcription, actives raise or lower the signal. The procedure, abridged:
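Endogenous TCF/LEF activity read as reporter transcript level via RT-PCR and capillary electrophoresis fluorescence in transfected HepG2, 24 h exposure; gain or loss of signal fitted against DMSO controls.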

A short description of assay [19]: ATG_M_06_CIS: Attagene CIS-FACTORIAL HepG2 Assay for M06 Transcription Factor (Internal Marker) (AID 2282950). The note with it: HepG2 Attagene CIS-FACTORIAL M06 internal marker reporter; actives raise or lower the signal. The gist of the method: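 Measured 24 h post-dosing in transiently transfected HepG2 cells, this internal-marker endpoint reports reporter mRNA via RT-PCR with fluorescent primer extension and capillary electrophoresis. DMSO served as negative control and baseline for bidirectional fitting.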

Active and inactive are the calls of the source. The calls were made as follows: active = hit-call score of the fitted dose curve at least 0.9, where 1 is the maximum; inactive = score below 0.9.

This note sets out measurements from PubChem BioAssay (EPA / NIEHS).

Sequence of Hepatocyte nuclear factor 6 (Homo sapiens) (Q9UBC0 whole entry, looked up, the tested form may be a part): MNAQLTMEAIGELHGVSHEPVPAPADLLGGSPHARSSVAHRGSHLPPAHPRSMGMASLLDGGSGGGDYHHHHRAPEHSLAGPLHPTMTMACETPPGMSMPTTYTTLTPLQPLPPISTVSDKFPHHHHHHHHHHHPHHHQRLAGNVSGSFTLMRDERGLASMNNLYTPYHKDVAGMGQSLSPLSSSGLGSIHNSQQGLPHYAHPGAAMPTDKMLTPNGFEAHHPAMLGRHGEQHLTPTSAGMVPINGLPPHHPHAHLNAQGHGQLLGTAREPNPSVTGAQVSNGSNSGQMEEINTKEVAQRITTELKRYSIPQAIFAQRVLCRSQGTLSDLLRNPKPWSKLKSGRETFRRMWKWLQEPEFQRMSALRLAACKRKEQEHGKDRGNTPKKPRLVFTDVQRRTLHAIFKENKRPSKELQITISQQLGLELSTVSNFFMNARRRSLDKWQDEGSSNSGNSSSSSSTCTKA
Sequence of Bile acid receptor (Homo sapiens) (Q96RI1 whole entry, looked up): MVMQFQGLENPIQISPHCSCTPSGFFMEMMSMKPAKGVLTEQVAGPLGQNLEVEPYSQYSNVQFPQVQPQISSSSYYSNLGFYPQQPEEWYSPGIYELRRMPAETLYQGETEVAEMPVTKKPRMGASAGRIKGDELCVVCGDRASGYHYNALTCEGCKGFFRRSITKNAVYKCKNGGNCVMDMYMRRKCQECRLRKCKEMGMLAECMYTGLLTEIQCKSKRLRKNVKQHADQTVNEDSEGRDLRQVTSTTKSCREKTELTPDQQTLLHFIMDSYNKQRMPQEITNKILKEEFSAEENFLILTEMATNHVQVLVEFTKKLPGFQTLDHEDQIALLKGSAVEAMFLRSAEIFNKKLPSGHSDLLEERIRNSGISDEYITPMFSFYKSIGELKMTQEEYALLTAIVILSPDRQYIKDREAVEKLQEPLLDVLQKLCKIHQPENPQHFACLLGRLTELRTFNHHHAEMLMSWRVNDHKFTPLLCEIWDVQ
Sequence of Hypoxia-inducible factor 1-alpha (Homo sapiens) (Q16665 whole entry, looked up): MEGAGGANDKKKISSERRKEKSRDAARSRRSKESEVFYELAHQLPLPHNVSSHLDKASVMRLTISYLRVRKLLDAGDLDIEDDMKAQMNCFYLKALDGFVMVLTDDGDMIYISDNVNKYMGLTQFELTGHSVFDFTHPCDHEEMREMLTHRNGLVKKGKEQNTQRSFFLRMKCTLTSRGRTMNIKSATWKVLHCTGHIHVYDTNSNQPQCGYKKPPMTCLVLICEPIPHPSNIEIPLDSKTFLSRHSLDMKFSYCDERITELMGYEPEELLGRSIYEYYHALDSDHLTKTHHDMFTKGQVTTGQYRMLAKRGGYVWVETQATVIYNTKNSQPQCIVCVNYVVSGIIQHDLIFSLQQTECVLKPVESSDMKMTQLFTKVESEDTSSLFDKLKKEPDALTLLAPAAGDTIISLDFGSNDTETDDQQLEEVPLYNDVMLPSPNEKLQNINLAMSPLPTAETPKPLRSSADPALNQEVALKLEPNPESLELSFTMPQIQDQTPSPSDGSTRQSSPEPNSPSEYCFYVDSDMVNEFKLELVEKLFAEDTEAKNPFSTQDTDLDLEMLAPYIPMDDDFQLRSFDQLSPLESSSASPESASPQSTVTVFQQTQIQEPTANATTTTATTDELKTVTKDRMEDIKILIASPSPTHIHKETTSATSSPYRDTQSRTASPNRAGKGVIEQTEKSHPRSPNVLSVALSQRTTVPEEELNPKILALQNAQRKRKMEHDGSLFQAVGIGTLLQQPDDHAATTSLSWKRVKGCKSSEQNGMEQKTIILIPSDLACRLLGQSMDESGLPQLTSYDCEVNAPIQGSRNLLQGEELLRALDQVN
Sequence of Signal transducer and activator of transcription 3 (Homo sapiens) (P40763 whole entry, looked up): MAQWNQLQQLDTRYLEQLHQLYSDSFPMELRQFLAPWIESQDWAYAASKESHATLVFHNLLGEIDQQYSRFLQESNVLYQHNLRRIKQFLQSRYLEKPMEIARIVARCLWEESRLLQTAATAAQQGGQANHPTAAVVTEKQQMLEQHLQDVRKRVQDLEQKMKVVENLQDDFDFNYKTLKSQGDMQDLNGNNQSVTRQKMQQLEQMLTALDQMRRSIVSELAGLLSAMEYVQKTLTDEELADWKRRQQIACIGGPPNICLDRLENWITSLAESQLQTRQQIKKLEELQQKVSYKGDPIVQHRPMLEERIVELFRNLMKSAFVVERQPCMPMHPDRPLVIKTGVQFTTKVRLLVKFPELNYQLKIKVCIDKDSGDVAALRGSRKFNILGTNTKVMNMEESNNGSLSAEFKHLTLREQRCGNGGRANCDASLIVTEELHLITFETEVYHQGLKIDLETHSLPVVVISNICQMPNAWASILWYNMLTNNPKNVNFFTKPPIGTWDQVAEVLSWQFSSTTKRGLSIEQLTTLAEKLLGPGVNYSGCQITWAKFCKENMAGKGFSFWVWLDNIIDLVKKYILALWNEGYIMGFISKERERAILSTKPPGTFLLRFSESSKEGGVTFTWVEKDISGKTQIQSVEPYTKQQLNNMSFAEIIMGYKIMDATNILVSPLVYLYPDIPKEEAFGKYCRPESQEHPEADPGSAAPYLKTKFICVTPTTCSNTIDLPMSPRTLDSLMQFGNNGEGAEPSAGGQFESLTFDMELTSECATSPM
Sequence of Heat shock factor protein 1 (Homo sapiens) (Q00613 whole entry, looked up): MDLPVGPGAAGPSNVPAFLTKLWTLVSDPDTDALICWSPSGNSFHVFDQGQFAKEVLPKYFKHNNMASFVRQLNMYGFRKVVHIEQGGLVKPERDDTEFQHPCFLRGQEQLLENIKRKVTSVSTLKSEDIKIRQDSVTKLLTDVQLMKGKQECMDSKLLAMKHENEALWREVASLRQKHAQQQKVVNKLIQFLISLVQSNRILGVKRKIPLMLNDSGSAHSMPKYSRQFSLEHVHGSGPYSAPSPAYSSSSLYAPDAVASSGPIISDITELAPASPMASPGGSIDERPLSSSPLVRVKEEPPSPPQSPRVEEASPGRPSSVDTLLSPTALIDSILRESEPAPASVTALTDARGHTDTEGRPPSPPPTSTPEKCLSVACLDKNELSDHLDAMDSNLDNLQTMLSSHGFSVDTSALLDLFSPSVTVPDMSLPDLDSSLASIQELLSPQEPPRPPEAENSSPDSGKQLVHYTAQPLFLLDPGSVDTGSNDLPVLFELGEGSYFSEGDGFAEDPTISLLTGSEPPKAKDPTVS
Sequence of Paired box protein Pax-6 (Homo sapiens) (P26367 whole entry, looked up): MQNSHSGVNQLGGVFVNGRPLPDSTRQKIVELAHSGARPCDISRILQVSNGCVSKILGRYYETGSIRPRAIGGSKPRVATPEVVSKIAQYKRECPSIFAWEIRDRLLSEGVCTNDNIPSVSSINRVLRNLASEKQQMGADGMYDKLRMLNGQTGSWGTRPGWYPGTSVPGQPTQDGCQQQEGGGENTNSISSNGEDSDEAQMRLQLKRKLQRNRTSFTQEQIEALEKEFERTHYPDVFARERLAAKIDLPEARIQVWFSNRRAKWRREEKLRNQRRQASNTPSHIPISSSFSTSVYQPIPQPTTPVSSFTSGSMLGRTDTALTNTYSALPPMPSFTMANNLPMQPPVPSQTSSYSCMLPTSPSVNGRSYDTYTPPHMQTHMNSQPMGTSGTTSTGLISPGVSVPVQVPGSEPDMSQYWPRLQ
Sequence of Transcription factor Sp1 (Homo sapiens) (P08047 whole entry, looked up, the tested form may be a part): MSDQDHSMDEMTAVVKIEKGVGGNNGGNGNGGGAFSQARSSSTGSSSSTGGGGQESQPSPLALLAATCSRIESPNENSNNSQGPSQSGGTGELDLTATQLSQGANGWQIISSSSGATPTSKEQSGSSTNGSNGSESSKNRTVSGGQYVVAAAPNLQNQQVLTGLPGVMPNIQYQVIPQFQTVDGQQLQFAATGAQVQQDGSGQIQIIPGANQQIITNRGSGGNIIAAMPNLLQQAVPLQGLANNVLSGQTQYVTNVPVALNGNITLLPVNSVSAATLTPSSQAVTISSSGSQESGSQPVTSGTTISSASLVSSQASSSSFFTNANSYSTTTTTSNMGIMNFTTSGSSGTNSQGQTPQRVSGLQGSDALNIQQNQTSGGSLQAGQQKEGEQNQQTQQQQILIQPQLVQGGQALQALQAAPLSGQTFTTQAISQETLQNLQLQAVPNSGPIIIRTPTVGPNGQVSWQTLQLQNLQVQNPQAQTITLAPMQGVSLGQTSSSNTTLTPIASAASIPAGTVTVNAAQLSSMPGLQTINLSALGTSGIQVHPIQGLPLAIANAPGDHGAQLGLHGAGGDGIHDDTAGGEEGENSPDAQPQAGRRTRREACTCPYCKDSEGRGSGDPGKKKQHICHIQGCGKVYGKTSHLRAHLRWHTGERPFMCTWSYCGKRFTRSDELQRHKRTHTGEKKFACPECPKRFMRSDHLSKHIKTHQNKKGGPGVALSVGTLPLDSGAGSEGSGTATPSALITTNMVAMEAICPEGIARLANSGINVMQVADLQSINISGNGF

Consider `CCC(C)c1ccc(O)cc1` (stereo unspecified), for which the outcome in assay [1], in [2], in assay [3], in assay [4], in assay [5] and in assay [6] was inactive. The compound was classed as inactive in assay [7], in assay [9], in assay [10], in assay [12], in [13] and in [14]. Besides, the call in [16], in [17] and in assay [18] was inactive. The concentration at half-maximal activity (AC50) in assay [8] was 82.1 µM (active); in assay [11], 26.5 µM (active); in assay [15], 163 µM (active).
On to `Nc1ccc(Cc2ccc(N)cc2)cc1`, for which the compound was called inactive in assay [1], in [2], in assay [3], in [4], in [19] and in assay [5]. For the same compound, the result in [6], in assay [7], in [8], in assay [9], in assay [10] and in [11] was inactive. Further, the result in assay [12], in assay [13], in [14], in assay [15], in assay [16] and in assay [17] was inactive. Further, the outcome in assay [18] was inactive.
Regarding `CC(C)(O)c1cnn2c(-c3ccc(F)c(-c4c(F)cccc4C#N)c3)cnc2n1`, the call in assay [1], in assay [2], in assay [3], in [4], in [19] and in assay [6] was inactive. For the same compound, the compound was classed as inactive in assay [10], in [12], in assay [13], in assay [14], in assay [15] and in assay [16]. Further, the AC50 in [5] was 26.8 µM (active); in assay [7], 25.8 µM (active); in [8], 1.73 µM (active); in [9] it was 0.785 µM (active); in assay [11], 0.137 µM (active); in assay [17], 13.1 µM (active). Also, in [18], the AC50 was 8.97 µM (active).
